In PubChem BioAssay (Tox21):
Values without a mark were called inactive. Where a call stands in place of a potency, no number is given. Active and inactive are the calls of the source. Unless noted, calls come from the whole dose curve; as a rule, active = well fitted curve in the direction sought with a large enough effect in the repeat runs; inconclusive = weak or mixed curves; inactive = no such curve, though single readings can be large; an effect the other way counts as inactive or inconclusive.

How the values were obtained:
[1] = qHTS assay to identify small molecule antagonists of the thyroid receptor (TR) signaling pathway - cell viability counter screen (AID 743064); settings: GH3.TRE-Luc viability, CellTiter-Fluor, 24 h; series mostly up to 70.3 µM; note: nearly all actives have a fitted effect of over 50% in size; note: potency is the fitted concentration of half-maximal effect
In short: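 CellTiter-Fluor readout, 30 min at 37 °C/5% CO2, following 23.5 h incubation of GH3.TRE-Luc cells with test compound and 1 nM T3 (final).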

[2] = qHTS assay to identify small molecule antagonists of the thyroid receptor (TR) signaling pathway (AID 743065); settings: GH3.TRE-Luc, T3-stimulated luciferase inhibition, 23.5 h; series mostly up to 70.3 µM; note: nearly all actives have a fitted effect of over 55% in size; note: potency is the fitted concentration of half-maximal effect
In short: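 GH3.TRE-Luc rat pituitary cells (two TREs driving luciferase) were dosed with compound, then stimulated with 1 nM T3 (final) for 23.5 h at 37 C. ONE-Glo luminescence was the read-out, with CellTiter-Fluor fluorescence as the cytotoxicity counter-screen.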

[3] = system: thyroid hormone receptor (rat, GH3 cells); experiment: qHTS assay to identify small molecule agonists of the thyroid receptor (TR) signaling pathway (AID 743066; calls by dose curve); settings: GH3.TRE-Luc cells, TR agonist luciferase, 24 h; series mostly up to 83.9 µM
[4] = biological target: Estrogen receptor (Homo sapiens) (UniProt P03372); experiment: qHTS assay to identify small molecule antagonists of the estrogen receptor alpha (ER-alpha) signaling pathway (AID 743069; active = well fitted curve in the direction sought with a large enough effect in the signal ratio in the repeat runs, not every such curve was filed as active; inconclusive = weak or mixed curves, or effect the other way; inactive = no such curve, though single readings can be large or run the other way; the % refers to the signal ratio); settings: HEK293 ER-alpha-UAS-bla, beta-lactamase ratio, antagonist mode; series mostly up to 69.4 µM
In short: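 HEK293 ER-alpha-UAS-bla GripTite cells, held overnight in 2% charcoal-stripped FBS, 5,000 cells/well, preincubated 4 h, then compound plus 17beta-estradiol for 18 h at 37C. Beta-lactamase read by LiveBLAzer B/G FRET substrate, 2 h at room temperature.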

[5] = qHTS assay to identify small molecule antagonists of the estrogen receptor alpha (ER-alpha) signaling pathway - cell viability counter screen (AID 743074; calls by dose curve;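 note: HEK293 cells carrying ER-alpha-UAS-bla reporter stimulated with 17beta-estradiol; nearly all actives have a fitted effect of over 45% in size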); settings: ERalpha-bla HEK293 viability, CellTiter-Glo luminescence, 18 h; series mostly up to 69.4 µM
[6] = biological target: Estrogen receptor (Homo sapiens) (UniProt P03372); experiment: qHTS assay to identify small molecule agonists of the estrogen receptor alpha (ER-alpha) signaling pathway (AID 743075; calls by dose curve; note: potency is the fitted concentration of half-maximal effect); settings: HEK293 ER-alpha-UAS-bla, beta-lactamase FRET ratio, 18 h; series mostly up to 70.1 µM
[7] = biological target: Estrogen receptor (Homo sapiens) (UniProt P03372); experiment: qHTS assay to identify small molecule agonists of the estrogen receptor alpha (ER-alpha) signaling pathway using the BG1 cell line (AID 743079); settings: BG1Luc4E2 cells, ERE-luciferase agonist, 22 h; activation: at 70.3 µM (top of the series); note: nearly all actives have a fitted effect of over 20% in size; note: potency is the fitted concentration of half-maximal effect
[8] = qHTS assay to identify small molecule antagonists of the estrogen receptor alpha (ER-alpha) signaling pathway using the BG1 cell line (AID 743080; calls by dose curve;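 note: BG1 cells stimulated with 17beta-estradiol alongside compound; nearly all actives have a fitted effect of over 25% in size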); settings: BG1Luc4E2 ERE-luciferase antagonist mode, luminescence; series mostly up to 70.3 µM
In short: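 Endogenous full-length ER-alpha in BG1-Luc-4E2 cells drives a stably integrated 4×ERE luciferase gene; compounds were tested against 17beta-estradiol over 21.5 h, with luminescence and multiplexed viability fluorescence recorded.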

[9] = qHTS assay to identify small molecule antagonists of the estrogen receptor alpha (ER-alpha) signaling pathway using the BG1 cell line - cell viability counter screen (AID 743081); settings: BG1Luc4E2 viability, CellTiter-Fluor, 22 h; series mostly up to 70.3 µM;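 note: compound given together with 17beta-estradiol as the ER stimulus; nearly all actives have a fitted effect of over 45% in size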
[10] = biological target: Aromatase (Homo sapiens) (UniProt P11511); experiment: qHTS assay to identify aromatase inhibitors (AID 743083); settings: MCF-7 aro ERE, testosterone-driven ERE luciferase, 24 h; series mostly up to 70.3 µM; note: nearly all actives have a fitted effect of over 55% in size
[11] = qHTS assay to identify aromatase inhibitors - cell viability counter screen (AID 743084); settings: MCF-7 aro ERE viability, CellTiter-Fluor, 24 h; series mostly up to 70.3 µM;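 note: cells stimulated with testosterone during compound exposure; nearly all actives have a fitted effect of over 55% in size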
[12] = qHTS assay to identify small molecule that activate the aryl hydrocarbon receptor (AhR) signaling pathway - cell viability counter screen (AID 743086); settings: HepG2-AhR-luc viability, CellTiter-Fluor, 24 h; series mostly up to 70.3 µM;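 note: HepG2 liver cells carrying the AhR DRE luciferase reporter; nearly all actives have a fitted effect of over 45% in size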
In short: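 HepG2-AhR-luc (HG2L7.5c1) cells, 4000/well, treated 24 h at 37 C with compound; viability measured as CellTiter-Fluor fluorescence after 30 min in the same wells as the luciferase read.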

[13] = biological target: Peroxisome proliferator-activated receptor gamma (Homo sapiens) (UniProt P37231); experiment: qHTS assay to identify small molecule agonists of the peroxisome proliferator-activated receptor gamma (PPARg) signaling pathway (AID 743094; active = well fitted activation curve with a large enough effect in the signal ratio in the repeat runs, not every such curve was filed as active; inconclusive = weak or mixed curves, or effect the other way; inactive = no such curve, though single readings can be large or run the other way; the % refers to the signal ratio); settings: HEK293H PPARg-UAS-bla, beta-lactamase FRET ratio, 17 h; series mostly up to 57 µM
In short: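 Quantitative HTS agonist mode: stable HEK293H line with UAS-beta-lactamase reporter under PPARg control, 17 h compound exposure at 37C, fluorescence after 1 h FRET substrate loading at room temperature.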

[14] = qHTS assay to identify small molecule phospholipidosis (PLD) inducers (AID 1259344; active = well fitted curve in the direction sought with a large enough effect; inconclusive = small, poorly fitted or top-dose-only effect, or another doubt; inactive = no such curve, though single readings can be large; an effect the other way counts as inactive or inconclusive); settings: HepG2 phospholipidosis, LipidTOX Red imaging, 24 h; series mostly up to 38.3 µM
In short: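 HepG2 cells, 900/well, treated with compound plus LipidTOX Red for 24 h at 37 C; amiodarone positive and DMSO negative controls. Fixed with paraformaldehyde/Hoechst, then high-content imaging scored LipidTOX pit count and integrated intensity per well and per cell.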

[15] = biological target: Nuclear receptor subfamily 1 group I member 2 (Rattus norvegicus) (UniProt Q9R1A7); experiment: Rat pregnane X receptor (rPXR) activation by small molecules, qHTS assay (AID 1346983); settings: rPXR luciferase reporter cells, One-Glo luminescence, 24 h; max activation: stronger effect = higher value; note: nearly all actives have a fitted effect of over 20% in size
In short: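 Cell-based rPXR activation assay: rPXR cells, 2,000 per well, rested 5hr at 37 C, then exposed to compounds in DMSO for 24 hr at 37 C. Luciferase activity read by One-Glo luminescence after 30 min at room temperature.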

[16] = biological target: Nuclear receptor subfamily 1 group I member 2 (Homo sapiens) (UniProt O75469); experiment: CYP3A4 induction through human pregnane X receptor (PXR) by small molecules, qHTS assay (AID 1346984); settings: DPX-2 HepG2 PXR, CYP3A4-luciferin luminescence, 24 h; series mostly up to 46.1 µM; note: nearly all actives have a fitted effect of over 40% in size
In short: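 Steps: seed DPX-2 cells, 5 hr at 37C; pin-transfer compounds; 24 hr at 37C; add Luciferin-IPA (3uM final), 3 hr at 37C; add One-Glo, 30 min RT; read luminescence.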

[17] = biological target: Nuclear receptor subfamily 1 group I member 2 (Homo sapiens) (UniProt O75469); experiment: Human pregnane X receptor (PXR) activation by small molecules, qHTS assay (AID 1346985); settings: DPX-2 HepG2 CYP3A4-luciferase, 24 h; series mostly up to 38.3 µM; note: nearly all actives have a fitted effect of over 40% in size
In short: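 DPX-2 cells (HepG2 co-transfected with a PXR response element and a CYP3A4-promoter luciferase construct) were seeded at 2,000 per well, rested 5 hr at 37C, then exposed to DMSO-dissolved compounds for 24 hr. Activation was read as luciferase luminescence.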

[18] = biological target: Aryl hydrocarbon receptor (Homo sapiens) (UniProt P35869); experiment: qHTS assay to identify small molecule that activate the aryl hydrocarbon receptor (AhR) signaling pathway (AID 743085); settings: HepG2 AhR-luc (HG2L7.5c1), luciferase, 24 h; series mostly up to 70.3 µM;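 note: HG2L7.5c1 human HepG2 liver cells with stably integrated DRE-driven firefly reporter; nearly all actives have a fitted effect of over 15% in size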
In short: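 Stably transfected human liver carcinoma cells (HG2L7.5c1; 20 DRE-firefly luciferase) were incubated 5 h, dosed, and kept 24 h at 37C. Agonism was scored from increased luciferase luminescence.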

Chain of Aryl hydrocarbon receptor (Homo sapiens) (P35869 whole entry, looked up): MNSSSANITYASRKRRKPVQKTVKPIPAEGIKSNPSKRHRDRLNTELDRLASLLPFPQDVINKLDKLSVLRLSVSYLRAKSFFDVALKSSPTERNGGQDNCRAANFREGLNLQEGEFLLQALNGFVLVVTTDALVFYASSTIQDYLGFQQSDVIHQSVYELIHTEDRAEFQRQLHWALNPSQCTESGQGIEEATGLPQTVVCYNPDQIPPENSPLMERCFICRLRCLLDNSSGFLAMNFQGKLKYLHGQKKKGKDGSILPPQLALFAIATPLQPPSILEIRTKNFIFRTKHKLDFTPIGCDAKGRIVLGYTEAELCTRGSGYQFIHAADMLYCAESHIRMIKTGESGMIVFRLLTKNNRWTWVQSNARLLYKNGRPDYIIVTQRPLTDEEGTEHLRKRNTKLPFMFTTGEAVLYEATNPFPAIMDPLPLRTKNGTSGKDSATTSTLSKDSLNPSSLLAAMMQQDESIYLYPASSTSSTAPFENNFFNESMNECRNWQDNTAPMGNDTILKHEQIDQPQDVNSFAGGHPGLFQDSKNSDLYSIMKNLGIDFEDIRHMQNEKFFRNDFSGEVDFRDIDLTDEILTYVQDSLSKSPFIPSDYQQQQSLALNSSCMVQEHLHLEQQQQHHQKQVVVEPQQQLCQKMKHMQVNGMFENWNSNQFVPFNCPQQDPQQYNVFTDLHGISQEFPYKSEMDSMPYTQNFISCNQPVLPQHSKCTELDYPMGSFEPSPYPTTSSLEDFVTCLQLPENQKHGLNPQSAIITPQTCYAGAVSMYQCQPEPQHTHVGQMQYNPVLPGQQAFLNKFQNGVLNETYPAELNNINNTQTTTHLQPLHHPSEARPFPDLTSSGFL
Chain of Estrogen receptor (Homo sapiens) (P03372 whole entry, looked up): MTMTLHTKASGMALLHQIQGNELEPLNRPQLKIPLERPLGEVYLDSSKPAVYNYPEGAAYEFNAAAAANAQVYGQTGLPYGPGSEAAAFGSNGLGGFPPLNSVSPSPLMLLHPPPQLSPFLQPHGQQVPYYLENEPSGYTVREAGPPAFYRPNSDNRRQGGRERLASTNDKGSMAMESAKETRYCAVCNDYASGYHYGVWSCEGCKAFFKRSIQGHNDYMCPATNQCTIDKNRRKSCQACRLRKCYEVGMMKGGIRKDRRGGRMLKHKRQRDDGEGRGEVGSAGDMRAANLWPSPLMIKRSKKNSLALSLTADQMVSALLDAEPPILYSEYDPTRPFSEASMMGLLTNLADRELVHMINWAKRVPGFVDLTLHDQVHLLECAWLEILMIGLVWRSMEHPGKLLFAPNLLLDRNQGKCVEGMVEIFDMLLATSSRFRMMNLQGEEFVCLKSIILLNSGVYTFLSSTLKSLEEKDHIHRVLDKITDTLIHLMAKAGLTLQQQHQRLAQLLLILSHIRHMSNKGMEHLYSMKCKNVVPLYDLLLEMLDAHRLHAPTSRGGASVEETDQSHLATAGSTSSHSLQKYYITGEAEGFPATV
Chain of Peroxisome proliferator-activated receptor gamma (Homo sapiens) (P37231 whole entry, looked up): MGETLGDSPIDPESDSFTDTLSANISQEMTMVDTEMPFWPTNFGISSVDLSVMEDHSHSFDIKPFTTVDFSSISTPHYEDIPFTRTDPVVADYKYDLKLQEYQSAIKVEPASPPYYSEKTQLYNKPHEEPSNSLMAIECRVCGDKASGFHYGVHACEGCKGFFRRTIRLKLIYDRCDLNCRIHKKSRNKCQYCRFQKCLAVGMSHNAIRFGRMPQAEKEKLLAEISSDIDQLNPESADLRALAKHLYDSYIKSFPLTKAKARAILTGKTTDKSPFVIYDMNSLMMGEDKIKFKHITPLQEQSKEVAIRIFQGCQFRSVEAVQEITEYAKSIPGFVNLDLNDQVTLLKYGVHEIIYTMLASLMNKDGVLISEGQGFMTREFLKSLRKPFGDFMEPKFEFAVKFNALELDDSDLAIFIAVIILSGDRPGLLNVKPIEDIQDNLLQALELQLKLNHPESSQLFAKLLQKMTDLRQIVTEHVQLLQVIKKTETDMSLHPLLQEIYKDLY
Chain of Aromatase (Homo sapiens) (P11511 whole entry, looked up): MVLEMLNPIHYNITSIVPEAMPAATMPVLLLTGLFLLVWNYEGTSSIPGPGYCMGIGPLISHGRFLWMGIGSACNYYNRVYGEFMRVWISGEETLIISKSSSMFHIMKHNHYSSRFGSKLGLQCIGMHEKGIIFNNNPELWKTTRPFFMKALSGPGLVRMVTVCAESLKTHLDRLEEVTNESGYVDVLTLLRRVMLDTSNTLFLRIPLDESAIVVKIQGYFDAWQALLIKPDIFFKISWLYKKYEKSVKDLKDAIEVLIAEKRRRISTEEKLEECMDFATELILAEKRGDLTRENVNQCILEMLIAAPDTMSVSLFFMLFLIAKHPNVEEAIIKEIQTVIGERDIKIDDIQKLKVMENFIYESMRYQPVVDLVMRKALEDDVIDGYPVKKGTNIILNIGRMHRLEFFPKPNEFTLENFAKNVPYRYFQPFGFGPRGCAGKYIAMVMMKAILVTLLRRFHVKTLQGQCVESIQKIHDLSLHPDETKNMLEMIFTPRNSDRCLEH
Chain of Nuclear receptor subfamily 1 group I member 2 (Rattus norvegicus) (Q9R1A7 whole entry, looked up): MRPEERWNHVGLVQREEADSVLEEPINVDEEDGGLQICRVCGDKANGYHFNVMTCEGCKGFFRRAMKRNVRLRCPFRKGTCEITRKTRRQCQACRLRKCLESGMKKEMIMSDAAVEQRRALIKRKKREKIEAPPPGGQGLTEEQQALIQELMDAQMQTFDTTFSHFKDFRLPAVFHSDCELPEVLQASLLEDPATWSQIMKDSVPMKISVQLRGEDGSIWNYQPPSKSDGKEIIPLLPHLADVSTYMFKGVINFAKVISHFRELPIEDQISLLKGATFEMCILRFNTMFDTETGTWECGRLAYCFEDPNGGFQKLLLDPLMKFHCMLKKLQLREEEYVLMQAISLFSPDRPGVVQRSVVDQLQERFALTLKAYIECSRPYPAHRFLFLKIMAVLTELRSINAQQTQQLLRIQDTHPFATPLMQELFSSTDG

SMILES	Potency [1]	Potency [2]	Potency [3]	Potency [4]	Potency [5]	Potency [6]	Potency [7]	Potency [8]	Potency [9]	Potency [10]	Potency [11]	Potency [12]	Potency [13]	Potency [14]	max activation [15] [%]	Potency [16]	Potency [17]	Potency [18]
CCOC(=O)c1c[nH]c2cc(OCC(C)C)c(OCC(C)C)cc2c1=O	inactive	inactive	inactive	inactive	inactive	inactive	inactive	inactive	inactive	inactive	inactive	inactive	inactive	inactive	-0.745	inactive	inactive	
CO/N=C(\C(=O)N[C@@H]1C(=O)N2C(C(=O)O)=C(CSC(=O)c3ccco3)CS[C@H]12)c1csc(N)n1	inactive	inactive	inactive	inactive	inactive	inactive	inactive	inactive	inactive	inactive	inactive		inactive	inactive	-5.54	inactive	inactive	inactive
CC(C)[C@H](N)C(=O)OCC(CO)OCn1cnc2c(=O)[nH]c(N)nc21 (some centres not stated)	inactive	inactive	inactive	inactive	inactive	inactive	inactive	inactive	inactive	inactive	inactive	inactive	inactive	inactive	-3.1	inactive	inactive	inactive
CC(Oc1ccccc1)C(=O)N[C@@H]1C(=O)N2[C@@H]1SC(C)(C)[C@@H]2C(=O)O (some centres not stated)	inactive	inactive	inactive	inactive	inactive	inactive	inactive	inactive	inactive	inactive	inactive	inactive	inactive	inactive	-1.33	inactive	inactive	inactive
CC(O)[C@@H]1NC(=O)[C@H](Cc2ccccc2)NC(=O)[C@H](C(C)O)NC(=O)[C@H](CCCCN)NC(=O)[C@H](Cc2c[nH]c3ccccc23)NC(=O)[C@H](Cc2ccccc2)NC(=O)[C@H](Cc2ccccc2)NC(=O)[C@H](CC(N)=O)NC(=O)[C@H](CCCCN)NC(=O)[C@@H](NC(=O)CNC(=O)[C@H](C)N)CSSC[C@@H](C(=O)O)NC(=O)[C@H](CO)NC1=O (some centres not stated)	inactive	inactive	inactive	inactive	inactive	inactive	inactive	inactive	inactive	inactive	inactive	inactive	inactive	inactive	-3.53	inactive	inactive	inactive
CCCCCCCCCCCCOCCCN	inactive	inactive	inactive	inactive	inactive	inactive	inactive	inactive	inactive	inactive	inactive	inactive		inactive	-3.73	inactive	inactive	
O=C(O)c1cc(N=Nc2ccc(O)c(C(=O)O)c2)ccc1O	inactive	inactive	inactive	inactive	inactive	inactive	inactive	inactive	inactive	inactive	inactive	inactive	inactive	inactive	-4.04	inactive	inactive	inactive
CCN1C(=O)NC(c2ccccc2)C1=O (configuration not stated)	inactive	inactive	inactive	inactive	inactive	inactive	inactive		inactive	inactive	inactive	inactive		inactive	7.71	inactive	inactive	inactive
CN1CCN(C(c2ccccc2)c2ccc(Cl)cc2)CC1 (configuration not stated)	5.69 µM (active)	10.1 µM (active)	inactive	inactive	inactive	inactive	inactive	inactive	inactive	inactive			inactive	inactive	-0.288	inactive	inactive	inactive
C[C@H](N)C(=O)N[C@@H](C)P(=O)(O)O	inactive	inactive	inactive	inactive	inactive	inactive	inactive	inactive	inactive	inactive	inactive	inactive	inactive	inactive	-2.51	inactive	inactive	inactive
CC(C)[C@@H]1CC[C@@H](C)C[C@H]1OC(=O)c1ccccc1O	inactive	inactive	inactive	inactive	inactive	inactive	inactive	inactive		inactive	inactive	inactive	inactive	inactive	-0.772	inactive	inactive	inactive
NS(=O)(=O)c1cc2c(cc1Cl)NC(Cc1ccccc1)NS2(=O)=O (configuration not stated)	inactive	inactive	inactive		inactive	inactive	inactive	inactive	inactive	inactive	inactive	inactive	inactive	inactive	-1.36	inactive	inactive	inactive
O=C(O)[C@H]1/C(=C/CO)O[C@@H]2CC(=O)N21	inactive	inactive	inactive	inactive	inactive	inactive	inactive		inactive	inactive	inactive	inactive	inactive	inactive	-2.31	inactive	inactive	inactive
O=P(O)(O)OC[C@H]1O[C@](O)(COP(=O)(O)O)[C@@H](O)[C@@H]1O	inactive	inactive	inactive	inactive	inactive		10.6 µM (active)	inactive	inactive	inactive	inactive	inactive	inactive	inactive	-2.72	inactive	inactive	inactive
COc1ccc(/C=C/C(=O)OCCC(C)C)cc1	inactive	inactive	inactive		inactive	inactive			inactive	inactive	inactive	inactive	inactive	inactive	9.31	inactive	inactive	inactive
COc1ccc2cc([C@H](C)CO)ccc2c1	inactive	inactive	inactive	inactive	inactive	inactive	33.5 µM (active)		inactive	inactive	inactive	inactive	inactive	inactive	-2.68	inactive	inactive	
O=C(CO)[C@@H](O)[C@H](O)[C@@H](O)C(=O)O	inactive	inactive	inactive		inactive	inactive	inactive	inactive	inactive	inactive	inactive	inactive	inactive	inactive	-2.1	inactive	inactive	
COc1cc(/C=C/C(=O)N2CCN(CC(=O)N3CCCC3)CC2)cc(OC)c1OC	inactive	inactive	inactive	inactive		inactive	inactive		inactive		inactive	inactive	inactive	inactive	0.536	inactive	inactive	inactive
NC(=O)c1ccc[n+]([C@@H]2O[C@H](COP(=O)([O-])OP(=O)(O)OC[C@H]3O[C@@H](n4cnc5c(N)ncnc54)[C@H](O)[C@@H]3O)[C@@H](O)[C@H]2O)c1	inactive	inactive	inactive	inactive		inactive	inactive	inactive	inactive	inactive	inactive	inactive	inactive	inactive	-1.3	inactive	inactive	inactive
COc1ccc(CC2c3cc(OC)c(OC)cc3CC[N+]2(C)CCC(=O)OCCCCCOC(=O)CC[N+]2(C)CCc3cc(OC)c(OC)cc3C2Cc2ccc(OC)c(OC)c2)cc1OC (configuration not stated)	inactive	inactive	inactive		inactive				inactive	inactive	inactive	inactive		inactive	-3.66	inactive	inactive	inactive
CC(=O)Nc1c(I)c(C(=O)O)c(I)c(N(C)C(C)=O)c1I	inactive	inactive	inactive		inactive				inactive	inactive	inactive	inactive	inactive	inactive	-0.923	inactive	inactive	inactive
CC1(C)S[C@@H]2[C@H](NC(=O)C3(N)CCCCC3)C(=O)N2[C@H]1C(=O)O	inactive	inactive	inactive		inactive				inactive	inactive	inactive	inactive		inactive	-4.4	inactive	inactive	inactive
C[C@]12CC[C@@H]3c4ccc(O)cc4CC[C@H]3[C@@H]1CC[C@@H]2OP(=O)(O)O	inactive	inactive	inactive		inactive	0.0013 µM [inconclusive] (active)	0.0021 µM (active)	inactive	inactive	inactive	inactive		inactive	inactive	0.522	inactive	inactive	
C[C@@](Cc1ccc(O)c(O)c1)(NN)C(=O)O	inactive	inactive	inactive	inactive	inactive	inactive		inactive	inactive	inactive	inactive		inactive	inactive	-6.63	inactive	inactive	inactive
O=c1oc2cc(O)ccc2s1	inactive	inactive	inactive		inactive	inactive	inactive		inactive	inactive	inactive	inactive		inactive	-17.1	inactive	inactive	inactive
CCOC(=O)O[C@]1(C(=O)COC(=O)CC)CC[C@H]2[C@@H]3CCC4=CC(=O)C=C[C@]4(C)[C@H]3[C@@H](O)C[C@@]21C	inactive	inactive	inactive	inactive	inactive	inactive	inactive		inactive	inactive	inactive	inactive	inactive	inactive	13.1	inactive	inactive	inactive
